Where “and” joins values, the source holds several entries; their conditions need not be identical. Equal values may be shown once.
biological target: C-X-C chemokine receptor type 6 (Homo sapiens) (UniProt O00574); test: apelin receptor (APJ) antagonists, SAR follow-up, counter-screen for CXCR6 antagonist project, cell-based, beta-arrestin, DiscoveRx, panel, CHO-K1 (AID 651598); conditions: CHO-K1 PathHunter beta-arrestin luminescence, antagonist mode; run 5, at 80 µM (top of the series)
Sequence (O00574 whole entry, looked up): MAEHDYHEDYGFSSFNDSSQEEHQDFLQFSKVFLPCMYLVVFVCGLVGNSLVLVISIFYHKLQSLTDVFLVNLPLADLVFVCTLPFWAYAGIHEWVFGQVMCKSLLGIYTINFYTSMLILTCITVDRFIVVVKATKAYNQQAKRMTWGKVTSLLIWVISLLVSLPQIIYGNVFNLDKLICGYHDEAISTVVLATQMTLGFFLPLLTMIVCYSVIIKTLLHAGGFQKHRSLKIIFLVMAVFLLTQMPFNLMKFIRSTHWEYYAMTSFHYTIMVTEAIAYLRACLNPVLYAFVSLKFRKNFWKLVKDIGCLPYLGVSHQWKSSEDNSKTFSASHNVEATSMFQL

Row | SMILES | inhibition
1 | COc1cc(C(=O)NC2CC3CCC(C2)N3CC(=O)Nc2ccccc2)cc(OC)c1OC (stereo not drawn) | 45.3% and 9.45%
2 | COc1cc(C(=O)NC2CCN(CC(=O)Nc3ccccc3)CC2)cc(OC)c1OC | 12%
3 | COc1cc(C(=O)NC2CC3CCCC(C2)N3CC(=O)Nc2ccccc2)cc(OC)c1OC (stereo not drawn) | 85.4% and 45.2% and 22.2%
